Compounds with a hit are over-represented: about 1.2% of the library has one in this group of screens.
TLR4 MyD88 comp – blocks binding of human TLR4 to MyD88 | O00206+Q99836 | HeLa CL3-4 TLR4/MyD88 BLA complementation, FRET ratio | inhibition, % at 8.4 µM | hit rate 0.18% among 200,000; in the data active means inhibition above about 25%;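 further: 0% = vehicle and 100% = reference inhibitor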
ABHD5-PLIN5 inh – ABHD5-PLIN5 protein interaction inhibition. Q00G26+Q8WTS1. Split G. princeps luciferase complementation, luminescence, 4 h. inhibition, % at 4 µM. hit rate 0.78% among 360,000. AID 602281;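 active means inhibition above the mean inhibition across every tested compound plus 3 SD, cut at about 22% in these data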;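 further: 0% = DMSO only wells and the 100% control is not disclosed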
NOD2 RIPK2 PPI – blocks binding of human NOD2 to RIPK2; O43353; CHO BLA complementation NOD2-RIPK2, CCF4 ratio; inhibition, % at 4.98 µM; hit rate 0.38% among 360,000; AID 624267; in the data active means inhibition above about 21%;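 further: 0% = vehicle only and 100% = reference blocker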
TLR9-MyD88 block – blocks human TLR9 binding to MyD88; Q9NR96+Q99836; CHO BLA complementation TLR9-MyD88, CCF4 FRET ratio; inhibition, % at 4.98 µM; hit rate 0.21% among 340,000;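 active means inhibition above the mean over all tested compounds plus 3 SD, cut at about 21% in these data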;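 further: 0% = DMSO only wells and 100% = clavulanate BLA inhibitor control wells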
Target sequence (Q99836 whole entry, looked up): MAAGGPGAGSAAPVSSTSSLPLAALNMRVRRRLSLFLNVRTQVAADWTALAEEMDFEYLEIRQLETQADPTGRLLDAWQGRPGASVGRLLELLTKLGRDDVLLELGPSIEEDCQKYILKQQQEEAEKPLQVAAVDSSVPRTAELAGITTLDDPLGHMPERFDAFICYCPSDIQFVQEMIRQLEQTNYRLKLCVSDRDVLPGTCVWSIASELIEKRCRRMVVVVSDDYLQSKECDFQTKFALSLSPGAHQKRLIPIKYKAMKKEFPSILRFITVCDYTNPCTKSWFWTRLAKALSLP
Target sequence (Q9NR96 whole entry, looked up): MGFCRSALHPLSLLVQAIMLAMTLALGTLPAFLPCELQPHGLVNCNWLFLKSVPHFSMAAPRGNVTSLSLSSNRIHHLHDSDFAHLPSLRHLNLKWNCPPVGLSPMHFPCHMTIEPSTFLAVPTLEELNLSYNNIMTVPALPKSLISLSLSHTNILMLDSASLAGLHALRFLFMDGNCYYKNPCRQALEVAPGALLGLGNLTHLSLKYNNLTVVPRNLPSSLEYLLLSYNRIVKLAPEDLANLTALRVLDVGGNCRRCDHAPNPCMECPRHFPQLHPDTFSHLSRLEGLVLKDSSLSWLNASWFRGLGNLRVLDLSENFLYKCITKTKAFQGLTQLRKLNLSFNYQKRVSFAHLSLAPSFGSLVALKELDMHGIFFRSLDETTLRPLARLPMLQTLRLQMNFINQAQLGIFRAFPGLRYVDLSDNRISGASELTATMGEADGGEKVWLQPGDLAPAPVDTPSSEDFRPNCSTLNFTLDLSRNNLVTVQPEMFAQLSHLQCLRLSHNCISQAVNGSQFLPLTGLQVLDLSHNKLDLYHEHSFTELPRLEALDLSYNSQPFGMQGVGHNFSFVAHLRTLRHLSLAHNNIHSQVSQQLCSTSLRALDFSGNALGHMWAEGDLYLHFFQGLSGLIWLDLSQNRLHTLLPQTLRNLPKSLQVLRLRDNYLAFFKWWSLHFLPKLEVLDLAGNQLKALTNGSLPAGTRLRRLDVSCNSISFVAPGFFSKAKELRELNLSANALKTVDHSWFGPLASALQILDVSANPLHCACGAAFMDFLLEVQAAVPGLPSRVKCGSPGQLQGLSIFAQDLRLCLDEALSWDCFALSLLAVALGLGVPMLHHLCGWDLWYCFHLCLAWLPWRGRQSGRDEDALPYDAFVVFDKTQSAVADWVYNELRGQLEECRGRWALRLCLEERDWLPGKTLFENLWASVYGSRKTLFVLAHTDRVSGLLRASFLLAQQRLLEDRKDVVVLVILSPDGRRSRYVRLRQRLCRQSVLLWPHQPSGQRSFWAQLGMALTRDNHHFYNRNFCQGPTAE
TLR4-MyD88 conf – confirmation of human TLR4-MyD88 binding inhibitors; hit rate 50% among 350; inhibition, % at 8.4 µM; AID 941; shares compounds with TLR4 MyD88 comp; HeLa CL3-4 BLA complementation, CCF4 FRET ratio;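 active means mean inhibition across three repeat runs above about 25% carried over from the earlier screen, limit read from the data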;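 further: plate controls were DMSO only for no effect and clavulanic acid blocking BLA at full dose for full effect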
BLA inh HeLa – inhibits beta-lactamase activity, counter-screen to TLR4-MyD88 binding inhibitors; shares compounds with TLR4 MyD88 comp; HeLa BLA reporter, CCF4 FRET ratio; hit rate 63% among 350; inhibition, % at 8.4 µM;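 active means mean inhibition over three repeats above about 26% taken from the earlier screen, limit read from the data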;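 further: HeLa cells stably expressing beta-lactamase reporter as counterscreen for TLR4-MyD88 inhibitors; 0% = DMSO and 100% = clavulanic acid full inhibition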
TLR9-MyD88 conf – confirmation of human TLR9-MyD88 binding inhibitors | shares compounds with TLR9-MyD88 block | CHO TLR9/MyD88 BLA complementation, CCF4 FRET ratio | AID 540250 | inhibition, % at 4.98 µM | hit rate 51% among 680;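 active means mean inhibition across three repeats above about 21% taken from the earlier screen, limit read from the data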;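 further: blue over green emission ratio reports constitutive TLR9 MyD88 association via BLA complementation; 0% = DMSO vehicle wells and 100% = clavulanate BLA inhibitor wells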
BLA counter-1 – beta-lactamase reporter inhibition, counter-screen artifact; shares compounds with TLR9-MyD88 block; CHO-BLA cells, CCF4 FRET ratio, BLA reporter; inhibition, % at 4.98 µM; hit rate 7% among 680; AID 540251;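 active means mean inhibition above a 50% cutoff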;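 further: counterscreen of TLR9-MyD88 hits on CMV-driven BLA in CHO-K1 cells; 0% = DMSO alone and 100% = clavulanate blocking BLA; higher means less blue over green ratio so more BLA blockade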
TLR9 CHO cytotox – counter-screen for TLR9-MyD88 inhibitors: cytotoxicity in CHO cells; shares compounds with TLR9-MyD88 block; luminescence; inhibition, % at 4.98 µM; hit rate 39% among 680; AID 588336; in the data active means inhibition above about 11%
NOD2-RIPK2 conf – NOD2-RIPK2 interaction inhibition confirmed; hit rate 70% among 1,200; CHO cells, NOD2-RIPK2 BLA complementation, CCF4 FRET; inhibition, % at 4.98 µM; shares compounds with NOD2 RIPK2 PPI;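 active means mean inhibition across replicates above a set limit taken from the earlier primary screen, cut at about 21% in these data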;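 further: 0% = DMSO-only wells and the high end = clavulanate BLA-blocked wells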
BLA counter-2 – counter-screen for NOD2-RIPK2 interaction inhibitors: BLA reporter; hit rate 57% among 1,200; shares compounds with NOD2 RIPK2 PPI; CHO BLA reporter, CCF4 FRET ratio, counterscreen; inhibition, % at 4.98 µM;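 active means mean inhibition above the low-control mean inhibition plus three low-control SD, cut at about 11% in these data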;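 further: 0% = DMSO only wells and 100% = clavulanate high control wells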
* = called active by the depositor; x = no result shown.

SMILES	TLR4 MyD88 comp	ABHD5-PLIN5 inh	NOD2 RIPK2 PPI	TLR9-MyD88 block	TLR9-MyD88 conf	BLA counter-1	TLR9 CHO cytotox	others
CCCN(CCC)CC(O)Cn1cc(/C=C/C(=O)c2cccs2)c2ccccc21 (stereo not drawn)	39.0*	16.0	38.7*	39.7*	20.8*	21.2	1.1	TLR4-MyD88 conf=32.2*;BLA inh HeLa=62.5*;NOD2-RIPK2 conf=45.6*;BLA counter-2=44.0*
O=C(Nc1ccc(S(=O)(=O)Nc2nccs2)cc1)c1cccc(N2C(=O)c3ccccc3C2=O)c1	17.8	0.1	7.6	-7.5	x	x	x
Nc1ccc2c(C(F)(F)F)cc(=O)oc2c1	49.0*	-2.6	50.6*	55.4*	36.2*	40.5	-1.1	TLR4-MyD88 conf=40.5*;BLA inh HeLa=66.0*;NOD2-RIPK2 conf=63.7*;BLA counter-2=67.8*
O=[N+]([O-])c1ccc(-c2csc(N3CCc4ccccc4C3)n2)cc1	-3.5	8.3	3.8	0.8	x	x	x
O=C1S/C(=C\c2ccc(N3CCOCC3)o2)C(=O)N1Cc1ccc(F)cc1	9.5	17.2	-7.3	4.1	x	x	x
O=C(O)c1ccc(-c2sc(Nc3ccccc3)n[n+]2-c2ccc(F)cc2)cc1	x	0.0	0.7	2.4	x	x	x
CCN(C(=O)COC(=O)CNC(=O)c1ccc(C)cc1)c1c(N)n(Cc2ccccc2)c(=O)[nH]c1=O	x	2.4	4.3	0.5	x	x	x
O=[N+]([O-])c1cnc(Sc2ccncn2)c([N+](=O)[O-])c1	x	-8.5	-3.3	5.1	x	x	x
CC[C@H](C)/C=C(C)/C=C/C1=CC2=CC(=O)[C@]3(C)OC(=O)[C@@H](C(C)=O)[C@@H]3C2=CO1	33.1*	4.0	19.2	32.2*	27.4*	29.5	0.7	TLR4-MyD88 conf=18.9;BLA inh HeLa=48.3*
COc1cccc(CN2CCC2(C)C(=O)Nc2cccc3cccnc23)c1OC (stereo not drawn)	x	-7.1	3.5	x	x	x	x
COc1ccc(-c2ccc3c(N)c(C(=O)c4cccc(OC)c4)sc3n2)cc1	31.4*	-6.3	25.3*	11.7	x	x	x	TLR4-MyD88 conf=28.1*;BLA inh HeLa=57.0*;NOD2-RIPK2 conf=45.1*;BLA counter-2=56.4*
O=S(=O)(Nc1cccc2cccnc12)c1ccccc1	x	-4.5	38.8*	34.9*	18.2	7.0	98.4*	NOD2-RIPK2 conf=54.2*;BLA counter-2=17.6*
CCN(CC)c1ccc(-c2nc3cnccn3c2NC2CCCC2)cc1	51.8*	3.6	21.9*	36.2*	36.9*	39.6	0.9	TLR4-MyD88 conf=31.1*;BLA inh HeLa=60.8*;NOD2-RIPK2 conf=55.6*;BLA counter-2=66.2*
Cc1cc(S(=O)(=O)c2ccc([N+](=O)[O-])cn2)ccc1Br	x	16.2	-2.9	-4.2	x	x	x
CC(=O)c1ccc(NC(=O)CC23CC4CC(C2)CC(n2nnc(C)n2)(C4)C3)cc1	-14.3	-6.2	-2.6	4.5	x	x	x
O=[N+]([O-])c1ccc(-c2ccc(/C=N/Nc3nc(NCc4ccccc4)nc(N4CCOCC4)n3)o2)cc1	54.9*	1.8	10.3	36.4*	28.8*	31.4	2.9	TLR4-MyD88 conf=46.5*;BLA inh HeLa=76.1*
COc1ccc(-c2nc3ccccn3c2NCc2ccc3c(c2)OCO3)cc1	2.9	8.4	0.7	12.7	x	x	x
O=C(C1=NN(c2ccccc2)C2C(=O)N(c3ccccc3Cl)C(=O)C12)c1ccccc1 (stereo not drawn)	37.8*	-14.7	42.2*	28.5*	16.8	15.9	-2.8	TLR4-MyD88 conf=21.0;BLA inh HeLa=26.9*;NOD2-RIPK2 conf=47.3*;BLA counter-2=47.9*
CCN(CC)c1ccc(/C=c2\sc3nc4ccccc4n3c2=O)c(O)c1	29.5*	-3.7	37.4*	34.0*	21.4*	36.6	8.1	TLR4-MyD88 conf=20.4;BLA inh HeLa=50.0*;NOD2-RIPK2 conf=45.7*;BLA counter-2=56.2*
COc1cccc(CNC(=O)C2Cc3ccccc3CN2C(C)=O)c1 (stereo not drawn)	x	3.2	-5.6	-9.2	x	x	x
COc1cc2c3nnc(-c4ccc(F)cc4)c-3cn(Cc3ccc(F)cc3)c2cc1OC	1.7	3.2	55.6*	24.4*	10.6	15.4	3.0	NOD2-RIPK2 conf=61.0*;BLA counter-2=64.1*
COc1ccc(C2C=C(c3cccs3)Nc3nc(CCCO)nn32)cc1 (stereo not drawn)	32.3*	x	x	x	x	x	x	TLR4-MyD88 conf=32.9*;BLA inh HeLa=56.2*
Nc1nnc(-c2cc3c(ccc4ccccc43)oc2=O)s1	38.0*	x	x	x	x	x	x	TLR4-MyD88 conf=30.7*;BLA inh HeLa=58.0*
COc1ccc(/C=c2/sc3n(c2=O)C(c2ccccc2OC)C2=C(N=3)c3ccccc3CC2)cc1O (stereo not drawn)	27.3*	-6.7	35.2*	17.3	x	x	x	TLR4-MyD88 conf=18.2;BLA inh HeLa=44.8*;NOD2-RIPK2 conf=25.6*;BLA counter-2=31.4*
Cc1c(Cl)c(=O)n2c(=O)c(Cl)c(C)n12	8.6	5.0	24.3*	25.6*	11.7	14.2	0.6	NOD2-RIPK2 conf=36.9*;BLA counter-2=39.6*
SMILES	TLR4 MyD88 comp	ABHD5-PLIN5 inh	NOD2 RIPK2 PPI	TLR9-MyD88 block	TLR9-MyD88 conf	BLA counter-1	TLR9 CHO cytotox	others
Cc1ccc2sc(N(CCCN(C)C)C(=O)CCS(=O)(=O)c3ccccc3)nc2c1C	x	16.6	12.0	7.5	x	x	x
OCCCc1nc2n(n1)C(c1ccccc1)C=C(c1ccccc1)N2 (stereo not drawn)	35.0*	6.7	63.6*	40.3*	31.7*	32.5	3.5	TLR4-MyD88 conf=27.9*;BLA inh HeLa=49.8*
CC(=O)OCCn1c2nc(=O)[nH]c(=O)c-2nc2cc(C)c(C)cc21	x	-2.5	23.1*	21.2*	5.4	6.4	2.9	NOD2-RIPK2 conf=20.3;BLA counter-2=22.8*
COc1cc(NC(=O)CCc2c(C)noc2C)c(C(=O)O)cc1OC	x	-1.1	0.8	1.1	x	x	x
CC(=O)Nc1nc2n(n1)C(c1ccc(F)cc1)C=C(c1ccccc1)N2 (stereo not drawn)	34.2*	-4.8	40.7*	40.7*	6.8	8.2	4.3	TLR4-MyD88 conf=36.1*;BLA inh HeLa=56.4*;NOD2-RIPK2 conf=-1.4;BLA counter-2=3.1
CCN(CC)c1ccc2cc(-c3nc(-c4ccc(OC)cc4)cs3)c(=O)oc2c1	79.6*	x	x	x	x	x	x	TLR4-MyD88 conf=89.7*;BLA inh HeLa=115.2*
O=[N+]([O-])c1ccc(NN=Cc2ccccc2)nc1	x	2.1	13.9	4.0	x	x	x
CCn1nc(NC(=O)c2cccnc2)c2cc3cccc(C)c3nc21	-16.0	0.6	-20.4	23.4*	-5.8	-0.5	0.5
CC[C@]12c3[nH]c4cc(-c5ccco5)ccc4c3CCN1C(=O)[C@@H](CC(=O)NCCc1ccccn1)C[C@@H]2C(=O)N1CCN(C(=O)C2CC2)CC1	x	14.2	-8.0	7.5	-2.9	-2.8	0.9
CCOC(=O)C(c1ccccc1)C(Nc1ccc(F)cc1)c1ccccn1 (stereo not drawn)	x	3.1	3.2	-16.3	x	x	x
Cn1c(-c2c(N)n(CCCc3ccccc3)c3nc4ccccc4nc23)nc2ccccc21	47.5*	-5.6	58.2*	31.8*	61.7*	63.1*	-1.9	TLR4-MyD88 conf=54.4*;BLA inh HeLa=85.9*;NOD2-RIPK2 conf=78.7*;BLA counter-2=79.7*
Cc1ccc([C@@H]2CC(=O)[C@@H]3CN(S(=O)(=O)c4ccc(C)cc4)[C@H](c4ccccc4F)C[C@@H]3N2S(=O)(=O)c2ccc(C)cc2)cc1	x	7.9	-6.4	x	x	x	x
O=[N+]([O-])c1ccc(N/N=C\c2cccn2-c2ccccc2)nc1	41.3*	12.5	46.1*	33.7*	-14.2	28.7	8.8	TLR4-MyD88 conf=39.7*;BLA inh HeLa=61.5*;NOD2-RIPK2 conf=52.3*;BLA counter-2=54.1*
CCOc1ccc(C(C)NC(=O)C2CCC2)cc1 (stereo not drawn)	5.1	0.2	-13.5	-7.9	x	x	x
C#CCN1C(=O)C2(OCCO2)c2ccccc21	x	6.9	-0.9	6.6	x	x	x

Assay outcomes from PubChem.
